Our source for the inhibition values is ChEMBL document CHEMBL1961873, “Compounds: GSK PKIS; Assays: Nanosyn kinase panel” (2012).

SMILES strings stand for the structures.

A word on the inhibition: it is the drop in the measured response relative to a control, in per cent.
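Note: reported as mean inhibition of EPHB2, from the GSK PKIS dataset.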

The target of this experiment is T1, Ephrin type-B receptor 2 (Homo sapiens) (UniProt P29323).
T1 sequence (whole entry): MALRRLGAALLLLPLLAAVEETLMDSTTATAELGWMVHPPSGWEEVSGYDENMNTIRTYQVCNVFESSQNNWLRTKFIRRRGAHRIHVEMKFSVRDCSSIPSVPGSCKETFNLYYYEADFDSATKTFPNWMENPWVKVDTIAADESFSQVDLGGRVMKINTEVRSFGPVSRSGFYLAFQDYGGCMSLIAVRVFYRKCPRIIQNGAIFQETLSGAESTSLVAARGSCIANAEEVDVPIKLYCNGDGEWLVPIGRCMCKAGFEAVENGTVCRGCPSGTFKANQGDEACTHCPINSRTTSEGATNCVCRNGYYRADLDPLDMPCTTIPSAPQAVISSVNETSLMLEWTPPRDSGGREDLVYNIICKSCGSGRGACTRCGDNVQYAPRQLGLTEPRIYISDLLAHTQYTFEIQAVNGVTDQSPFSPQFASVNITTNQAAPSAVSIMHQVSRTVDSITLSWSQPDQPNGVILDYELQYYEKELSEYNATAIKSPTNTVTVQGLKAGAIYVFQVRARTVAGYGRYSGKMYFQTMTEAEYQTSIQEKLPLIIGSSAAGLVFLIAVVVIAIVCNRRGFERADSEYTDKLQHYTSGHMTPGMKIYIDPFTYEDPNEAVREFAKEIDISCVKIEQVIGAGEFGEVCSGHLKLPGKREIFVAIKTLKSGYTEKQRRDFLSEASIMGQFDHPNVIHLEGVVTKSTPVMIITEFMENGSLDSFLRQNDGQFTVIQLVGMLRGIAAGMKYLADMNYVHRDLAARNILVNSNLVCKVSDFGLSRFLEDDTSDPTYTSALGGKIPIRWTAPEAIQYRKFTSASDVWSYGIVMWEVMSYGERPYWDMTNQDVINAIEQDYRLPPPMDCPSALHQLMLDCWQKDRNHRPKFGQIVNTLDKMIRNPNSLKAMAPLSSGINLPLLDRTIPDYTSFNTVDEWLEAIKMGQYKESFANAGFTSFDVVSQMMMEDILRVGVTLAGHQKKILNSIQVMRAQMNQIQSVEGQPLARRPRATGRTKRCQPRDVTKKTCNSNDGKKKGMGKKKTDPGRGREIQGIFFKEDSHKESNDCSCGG
The conditions noted are these: at 0.1 µM.
Regarding `CN(C)C(=O)O[C@H]1CN[C@H](C#Cc2cc3ncnc(Nc4ccc(OCc5cccc(F)c5)c(Cl)c4)c3s2)C1`, the inhibition amounted to 9.47%.
The value for `CCS(=O)(=O)c1ccc(OC)c(Nc2ncc(-c3cccc(OC)c3)o2)c1` was 9.46%; that for `COc1cc2ncn(-c3cc(OCc4ccccc4S(C)(=O)=O)c(C#N)s3)c2cc1OC` was 14%; that for `[O-][S+]1CCN(Cc2ccc(-c3ccc4ncnc(Nc5ccc(OCc6ccccc6)c(Cl)c5)c4c3)o2)CC1` was 6.04%.
The value for `OCc1ccc(-c2nc(-c3ccccn3)c(-c3ccc4c(c3)OCO4)[nH]2)cc1` was 12.2%.
With `COc1cc(/C=N/Nc2ncnc3c2cnn3C(C)C)ccc1O` the figure was 5.57%.
Regarding `Nc1nccc(-c2c(-c3ccc(F)cc3)nn3cc(C(F)(F)F)ccc23)n1`, the inhibition was -9.27%.
With `CN(C)CCCn1c(-c2nonc2N)nc2cnccc21`, the inhibition stood at 3.03%.
With `COc1cc(Nc2nccc(-c3cnn4ncccc34)n2)cc(OC)c1` the figure was 4.13%.
With `NS(=O)(=O)c1cccc(-c2cc3ccncc3cc2OCc2ccccc2)c1` the figure was 4.23%.
With `CN1CCN(C(=O)c2ccc(NC(=O)Nc3ccc(N(C)c4ccnc(Nc5ccc(CS(C)(=O)=O)cc5)n4)cc3)cc2)CC1` the figure was 8.44%.
As to `Cc1ccc2c(c1)/C(=N/Nc1ccc(S(N)(=O)=O)cc1)C(=O)N2`, the inhibition is -2.4%.
For `Cc1ccc(NC(=O)CC2CC2)cc1-c1ccc(C(=O)NCC2CC2)cc1`, the inhibition is 6.33%.
With `CN(c1ccc(NC(=O)Nc2ccc(OC(F)(F)F)cc2)cc1)c1ccnc(Nc2cccc(S(N)(=O)=O)c2)n1` the figure was 10.9%.
Turning to `C[C@@H](Oc1cc(-n2cnc3ccc(OC[C@@H](O)CO)cc32)sc1C(N)=O)c1ccccc1Cl`, the inhibition was -0.2%.
